Our source for the growth values is PubChem BioAssay (NCI).

Each structure is given as a SMILES string. This is part of a sample that, as a whole, favours compounds with a hit. Of some 83,000 tested, about 20% had one in any assay.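 Each cell line was grown in a 96-well plate and treated with one concentration of compound for 48 hours. Values below 10 were considered active.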 A number with no mark means an inactive call. The source made the active and inactive calls.

Among the test systems are SR leukemia; RPMI-8226 leukemia; OVCAR-8 ovarian; OVCAR-5 ovarian; OVCAR-4 ovarian; SK-OV-3 ovarian; IGROV1 ovarian; OVCAR-3 ovarian; HS 578T breast; NCI/ADR-RES ovarian; T-47D breast; BT-549 breast; MDA-MB-435 melanoma; SW-620 colon; MCF7 breast; HCT-116 colon; KM12 colon; HCC-2998 colon.
Holding throughout (assay): NCI-60 one-dose screen, 48 h (100 = growth as untreated, 0 = no growth, -100 = all killed)
What all share (details): 10 µM unless noted

On to `Cn1cc(-c2nonc2-c2c[nH]c3ccc(F)cc23)c2cc(Br)ccc21`, for which the growth in the assay on SR leukemia is 27%; with RPMI-8226 leukemia, 46%; with OVCAR-8 ovarian it was 40.5%; with OVCAR-5 ovarian, 58.7%; with OVCAR-4 ovarian, 43.8%; in the assay on SK-OV-3 ovarian, 64.4%. Also, the growth with IGROV1 ovarian is 64%; in the assay on OVCAR-3 ovarian, 60.3%; in the assay on HS 578T breast, 63.2%; with NCI/ADR-RES ovarian it was 42.1%; in the assay with T-47D breast, 14.8%; in the assay on BT-549 breast, 65.9%. In addition, the growth in the assay with MDA-MB-435 melanoma was 51%; in the assay on SW-620 colon, 64.5%; with MCF7 breast it was 32.2%; in the assay on HCT-116 colon, 35.1%; with KM12 colon, 29.4%.
On to `COc1cccc2c(N=NC(=O)c3ccc(S(N)(=O)=O)cc3)c(O)[nH]c12`, for which the growth with SR leukemia is 81.2%; with RPMI-8226 leukemia it was 103%; in the assay with OVCAR-8 ovarian, 102%; with OVCAR-5 ovarian, 106%; in the assay with OVCAR-4 ovarian, 96.8%; in the assay on SK-OV-3 ovarian, 107%. Also, the growth in the assay with IGROV1 ovarian is 101%; with OVCAR-3 ovarian, 114%; with HS 578T breast, 101%; with NCI/ADR-RES ovarian, 105%; in the assay with T-47D breast, 92.9%; with BT-549 breast it was 94.3%. The growth in the assay on MDA-MB-435 melanoma is 100%; in the assay on SW-620 colon, 94.8%; with MCF7 breast, 91.1%; in the assay on HCT-116 colon, 99.4%; in the assay with HCC-2998 colon, 113%; in the assay with KM12 colon, 101%.
Regarding `O=C(c1ccc(Cl)cc1Cl)N1c2ccccc2Sc2ccccc21`, the growth with SR leukemia is 32.2%; with RPMI-8226 leukemia, 55.3%; with OVCAR-8 ovarian, 50.7%; in the assay with OVCAR-5 ovarian, 71.4%; in the assay with OVCAR-4 ovarian it was 81.9%; in the assay on SK-OV-3 ovarian, 69.1%. The growth in the assay on IGROV1 ovarian was 60.9%; with OVCAR-3 ovarian it was 58.9%; in the assay with HS 578T breast, 95.9%; in the assay with NCI/ADR-RES ovarian, 60.9%; in the assay on T-47D breast, 67.3%; in the assay on BT-549 breast, 54.6%. Also, the growth in the assay on MDA-MB-435 melanoma is 47.9%; in the assay on SW-620 colon, 38.3%; with MCF7 breast, 52.4%; in the assay on HCT-116 colon, 22.8%; in the assay with KM12 colon, 49.8%.
Turning to `COc1ccc(-c2cc(C(=O)N3N=C(c4ccc(N)cc4)CC3c3ccccc3)c3ccccc3n2)cc1` (stereo not given), the growth in the assay on SR leukemia was 22.6%; with RPMI-8226 leukemia it was 23.5%; in the assay on OVCAR-8 ovarian, 47.5%; with OVCAR-5 ovarian, 64.7%; in the assay with OVCAR-4 ovarian it was 65%; in the assay on SK-OV-3 ovarian, 34.9%. Also, the growth was 49.5% with IGROV1 ovarian; 10.7% in the assay on OVCAR-3 ovarian; 36.8% in the assay on HS 578T breast; 34.4% with NCI/ADR-RES ovarian; 38.2% in the assay with T-47D breast; 41.3% in the assay with BT-549 breast. For the same compound, the growth is -20% (active) with MDA-MB-435 melanoma; 23.4% with SW-620 colon; 24.1% with MCF7 breast; 17.8% with HCT-116 colon; 25.1% in the assay with KM12 colon.
Take `COc1ccc2nc3ccccc3c(NCc3ccccc3)c2c1`: the growth with SR leukemia is 4.27% (active); in the assay with RPMI-8226 leukemia it was -30.9% (active); in the assay on OVCAR-8 ovarian it was 28.2%; in the assay on OVCAR-5 ovarian, 29%; with OVCAR-4 ovarian, 40.8%; with SK-OV-3 ovarian it was 44.5%. The growth in the assay with IGROV1 ovarian is 16.4%; with OVCAR-3 ovarian, 41%; in the assay on HS 578T breast it was 25.2%; with NCI/ADR-RES ovarian, 18.3%; in the assay on T-47D breast, 35.3%; in the assay on BT-549 breast, 50.3%. In addition, the growth in the assay with MDA-MB-435 melanoma is 33.8%; in the assay with SW-620 colon, 19.5%; in the assay with MCF7 breast, 4.29% (active); in the assay with HCT-116 colon it was 14.8%; with HCC-2998 colon, -35.5% (active); in the assay on KM12 colon it was 36.5%.
Regarding `CCC(CC)(N(CC(=O)O)CC(=O)O)C(CC)(CC)N(CC(=O)O)CC(=O)O`, the growth in the assay on SR leukemia is 93.7%; in the assay with RPMI-8226 leukemia it was 82.7%; with OVCAR-8 ovarian, 101%; in the assay with OVCAR-5 ovarian it was 117%; in the assay with OVCAR-4 ovarian it was 101%; in the assay with SK-OV-3 ovarian it was 104%. For the same compound, the growth in the assay on IGROV1 ovarian was 116%; with OVCAR-3 ovarian it was 121%; in the assay with HS 578T breast, 118%; with NCI/ADR-RES ovarian, 107%; with T-47D breast, 96.3%; with BT-549 breast it was 117%. The growth was 126% with MDA-MB-435 melanoma; 112% in the assay on SW-620 colon; 100% with MCF7 breast; 110% with HCT-116 colon; 98.1% in the assay with HCC-2998 colon; 120% with KM12 colon.
`C/C(=C(\c1ccc(OCCN2CCCCCC2)cc1)c1ccc(OC(=O)Cc2ccccc2)cc1)c1ccc(Cl)cc1`: the growth in the assay on SR leukemia was -44.9% (active); in the assay on RPMI-8226 leukemia it was -40.2% (active); in the assay on OVCAR-8 ovarian, 9.9% (active); in the assay with OVCAR-5 ovarian, 67.6%; in the assay with OVCAR-4 ovarian, 36.7%; in the assay with SK-OV-3 ovarian, 60.7%. Besides, the growth in the assay on IGROV1 ovarian was 64.5%; in the assay on OVCAR-3 ovarian it was 19.8%; in the assay with HS 578T breast, 23.4%; with NCI/ADR-RES ovarian, 56.6%; with T-47D breast, 10%; in the assay on BT-549 breast it was 67.5%. In addition, the growth in the assay with MDA-MB-435 melanoma was 41.6%; in the assay on MCF7 breast, 3.78% (active); in the assay on HCT-116 colon, 4.58% (active); in the assay with HCC-2998 colon it was 13.6%; with KM12 colon, 22.1%.
As to `COc1ccc(Cc2cnc(NC(=O)c3sc4ccccc4c3Cl)s2)cc1`, the growth in the assay with SR leukemia is 9.94% (active); in the assay on RPMI-8226 leukemia, 28.3%; in the assay with OVCAR-8 ovarian it was 18.7%; in the assay with OVCAR-5 ovarian it was 48.4%; with OVCAR-4 ovarian, 60.5%; in the assay with SK-OV-3 ovarian, 33.9%. Moreover, the growth in the assay with IGROV1 ovarian is 25.9%; with OVCAR-3 ovarian, -8.48% (active); in the assay on HS 578T breast it was 8.78% (active); in the assay on NCI/ADR-RES ovarian, 6.4% (active); with T-47D breast, 34.5%; in the assay with BT-549 breast, 34.7%. The growth in the assay with MDA-MB-435 melanoma was -39.1% (active); in the assay with SW-620 colon it was 25%; in the assay on MCF7 breast, 17.5%; in the assay on HCT-116 colon it was 15.1%; in the assay on HCC-2998 colon, 25.6%; in the assay on KM12 colon, 16.7%.
